Results filed as inconclusive are left out. Where a call stands in place of a potency, no number is given. Activity calls are given as the source filed them. Calls follow the shape of the dose curve; as a rule, active = well fitted curve in the direction sought with a large enough effect in the repeat runs; inconclusive = weak or mixed curves; inactive = no such curve, though single readings can be large; an effect the other way counts as inactive or inconclusive. Non-standard residues stand in square brackets, D forms with d. Residues, ends and D or L forms follow the SMILES beside them. pGlu = O=C1CC[C@@H](C(=O)O)N1
experiment: qHTS assay for identifying genotoxic compounds that show differential cytotoxicity against isogenic chicken DT40 cell lines with known DNA damage response pathways - Rev3 mutant cell line (AID 743014); conditions: chicken DT40 Rev3-/- viability, CellTiter-Glo, 40 h; series mostly up to 68.4 µM; also: nearly all actives have a fitted effect of over 55% in size
Potency is read from the fitted curve at half-maximal effect.

Compound	Potency
c1ccc2c(c1)Sc1ccccc1N2CCN1CCCC1	8.41 µM (active)
O=C(O)C1CCCN1 (stereo unspecified)	inactive
CCCCC(=O)OCC(=O)[C@]1(O)Cc2c(O)c3c(c(O)c2[C@@H](O[C@H]2C[C@H](NC(=O)C(F)(F)F)[C@H](O)[C@H](C)O2)C1)C(=O)c1c(OC)cccc1C3=O	1.88 µM (active)

experiment: qHTS assay for identifying genotoxic compounds that show differential cytotoxicity against isogenic chicken DT40 cell lines with known DNA damage response pathways - Rad54/Ku70 mutant cell line (AID 743015); conditions: DT40 Rad54/Ku70 mutant viability, CellTiter-Glo, 40 h; series mostly up to 66.8 µM; also: nearly all actives have a fitted effect of over 60% in size

Compound	Potency
CN[C@@H]1CCc2[nH]c3ccc(C(N)=O)cc3c2C1	inactive
FC(F)(F)C(F)(F)C(F)(F)C(F)(F)C(F)(F)C(F)(F)F	inactive
Nc1ncnc2c1ncn2CCOCP(=O)(O)O	inactive
CCCCCCCCCCCCCCCC(=O)OC[C@@H](NC(=O)C(Cl)Cl)[C@H](O)c1ccc([N+](=O)[O-])cc1	inactive
C/C(=C(\CCOC(=O)c1ccccc1)SS/C(CCOC(=O)c1ccccc1)=C(/C)N(C=O)Cc1cnc(C)nc1N)N(C=O)Cc1cnc(C)nc1N	26.6 µM (active)
CCOc1cc(-c2nccc3cc(OC)c(OC)cc23)cc(OCC)c1OCC	8.41 µM (active)
CCOC(=O)[C@H](CCc1ccccc1)N[C@@H](C)C(=O)N1CC2(C[C@H]1C(=O)O)SCCS2	inactive
CC(=O)N=c1sc(S(N)(=O)=O)nn1C	inactive
CN1[C@@H]2CCC[C@H]1CC(NC(=O)c1nn(C)c3ccccc13)C2 (stereo partly specified)	inactive
O=C(O[C@H]1CN2CCC1CC2)N1CCc2ccccc2[C@@H]1c1ccccc1	26.6 µM (active)
CCC[C@@]1(CCc2ccccc2)CC(O)=C([C@H](CC)c2cccc(NS(=O)(=O)c3ccc(C(F)(F)F)cn3)c2)C(=O)O1	inactive
COC1=C(C(=O)O)N2C(=O)[C@@H](NC(=O)[C@H](N)C3=CCC=CC3)[C@H]2SC1	inactive
CCCCc1cc2c(=O)c(C(=O)OC)c[nH]c2cc1OCc1ccccc1	inactive
CCCCCCCCCCCCCCCCCC(=O)[O][Al]	inactive
CCNC(=O)[C@@H]1CCCN1C(=O)[C@H](CCCN=C(N)N)NC(=O)[C@H](CC(C)C)NC(=O)[C@@H](Cc1c[nH]c2ccccc12)NC(=O)[C@H](Cc1ccc(O)cc1)NC(=O)[C@H](CO)NC(=O)[C@H](Cc1c[nH]c2ccccc12)NC(=O)[C@H](Cc1cnc[nH]1)NC(=O)[C@@H]1CCC(=O)N1	1.06 µM (active)
C/C=C(/CC[C@@H](C)[C@H]1CC[C@H]2C3=CC[C@H]4[C@H](C)[C@@H](O)CC[C@]4(C)[C@H]3CC[C@]12C)C(C)C	inactive
O=C(Nc1ccc(Br)cc1)c1cc(Br)c(Br)s1	26.6 µM (active)
COc1ccccc1N1CCN(CCCC(=O)c2ccc(F)cc2)CC1	26.6 µM (active)
C[C@H](N)C(=O)N[C@@H](C)P(=O)(O)O	inactive

Compound	Potency
NC[C@@H]1O[C@H](O[C@H]2[C@@H](O)[C@H](O[C@@H]3[C@@H](O)[C@H](N)C[C@H](N)[C@H]3O[C@H]3O[C@H](CO)[C@@H](O)[C@H](O)[C@H]3N)O[C@@H]2CO)[C@H](N)[C@@H](O)[C@@H]1O	inactive
O=P(O)(O)C(Sc1ccc(Cl)cc1)P(=O)(O)O	inactive
CC[C@H](C)[C@H](NC(=O)[C@H](Cc1ccccc1)NC(=O)[C@H](C)NC(=O)[C@H](CC(=O)O)NC(=O)[C@H](CCCCN)NC(=O)[C@H](CO)NC(=O)[C@@H]1CCCN1C(=O)[C@@H]1CCC(=O)N1)C(=O)NCC(=O)N[C@@H](CC(C)C)C(=O)N[C@@H](CCSC)C(N)=O ([pGlu]PSKDAFIGLM-NH2)	inactive
Cc1cccc(Nc2ncccc2C(=O)O)c1C	inactive
CCCCCC(O)/C=C/C=O (stereo unspecified)	inactive
OCCO[C@@H]1[C@@H](O)[C@H](O)[C@@H](CO)O[C@@H]1O	inactive
N[C@H](CCC(=O)O)C(=O)O	inactive
CC(O)CN(C)C (stereo unspecified)	inactive
Cc1ccc(C2(O)CCN(CCCC(=O)c3ccc(F)cc3)CC2)cc1	10.6 µM (active)
CO[C@H]1O[C@@H]2O[C@@]3(C)CC[C@H]4[C@H](C)CC[C@@H]([C@H]1C)[C@@]24OO3	0.668 µM (active)
CC1=C(/C=C/C(C)=C/C=C/C(C)=C/C(=O)Oc2c(C)c(C)c3c(c2C)CC[C@@](C)(CCC[C@H](C)CCC[C@H](C)CCCC(C)C)O3)C(C)(C)CCC1	inactive
O=C(O)[C@@H](O)[C@H](O)[C@H](O)[C@@H](O)C(=O)O (tested in a mixture with another compound)	inactive
O=C(Cn1c(=O)sc2ccc(Cl)cc21)N1CCN(CCO)CC1	inactive
NS(=O)(=O)c1cc2c(cc1Cl)NC(Cc1ccccc1)NS2(=O)=O (stereo unspecified)	inactive
c1cnc2cc3c(cc2n1)[C@@H]1CNC[C@H]3C1	inactive
NCCCC[C@H](NC(=O)[C@@H]1CCCN1C(=O)[C@@H]1CSSC[C@H](N)C(=O)N[C@@H](Cc2ccccc2)C(=O)N[C@@H](Cc2ccccc2)C(=O)N[C@@H](CCC(N)=O)C(=O)N[C@@H](CC(N)=O)C(=O)N1)C(=O)NCC(N)=O	inactive
c1ccc2c(c1)Sc1ccccc1N2CCN1CCCC1	16.8 µM (active)
O=C(O)C1CCCN1 (stereo unspecified)	inactive
CCCCC(=O)OCC(=O)[C@]1(O)Cc2c(O)c3c(c(O)c2[C@@H](O[C@H]2C[C@H](NC(=O)C(F)(F)F)[C@H](O)[C@H](C)O2)C1)C(=O)c1c(OC)cccc1C3=O	0.211 µM (active)

Source: PubChem BioAssay (Tox21)
